Data taken from PubChem BioAssay (Tox21).
Results filed as inconclusive are left out. Where a call stands in place of a potency, no number is given. Values without a mark were called inactive. The source made the active and inactive calls. Unless noted, the call rests on the fitted dose curve; in most records, active means well fitted curve in the direction sought with a large enough effect in the repeat runs; inconclusive means weak or mixed curves; inactive means no such curve, though single readings can be large; an effect the other way counts as inactive or inconclusive.

Legend:
[1] = qHTS assay to identify small molecule agonists of the vitamin D receptor (VDR) signaling pathway - cell viability counter screen (AID 743224); further: series mostly up to about 63 µM; nearly all actives have a fitted effect of over 50% in size
Procedure, shortened: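 Luminescence from CellTiter-Glo, read after 30 min at room temperature, reports viability of VDR-bla cells treated with compounds for 16 h at 37C in the wells used for the beta-lactamase FRET read.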

[2] = qHTS assay to identify small molecule agonists of the NFkB signaling pathway (AID 1159509; active means well fitted curve in the direction sought with a large enough effect in the signal ratio in the repeat runs, not every such curve was filed as active; the % refers to the signal ratio; further: series mostly up to about 61 µM)
Procedure, shortened: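 NFkB-bla ME-180 cells with a beta-lactamase reporter under an NF-kB response element were plated overnight, treated with compounds in DMSO for 5 hr at 37 C, then loaded with FRET substrate for 1.5 hr at room temperature.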

[3] = qHTS assay to identify small molecule agonists of the NFkB signaling pathway - cell viability counter screen (AID 1159515; calls by dose curve; further: series mostly up to about 61 µM; nearly all actives have a fitted effect of over 55% in size)
Procedure, shortened: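 Luminescence from CellTiter-Glo (30 min, room temperature) gives viability, measured in the same wells as the beta-lactamase reporter read. Cells were NFkB-bla ME-180, 2,000 per well, treated 5 hr with compounds.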

[4] = qHTS assay to identify small molecule agonists of the endoplasmic reticulum stress response signaling pathway (AID 1159516; active means well fitted activation curve with a large enough effect in the signal ratio in the repeat runs, not every such curve was filed as active; the % refers to the signal ratio)
Procedure, shortened: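 Read-out is beta-lactamase cleavage of a FRET substrate (405 nm excitation; 460 and 530 nm emissions) in ESRE-bla HeLa cells after a 5 hr compound exposure at 37 C. Substrate incubation ran 2 hr at room temperature.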

[5] = qHTS assay to identify small molecule agonists of the endoplasmic reticulum stress response signaling pathway - cell viability counter screen (AID 1159517; calls by dose curve;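 further: HeLa cells carrying an ER stress response element beta-lactamase reporter; series mostly up to about 61 µM; nearly all actives have a fitted effect of over 50% in size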)
Procedure, shortened: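 Counter-screen wells were identical to the reporter wells. Cells were plated at 1,500 per well and dosed for 5 hr, then read for luminescence 30 min after CellTiter-Glo addition.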

[6] = qHTS assay to identify small molecule antagonists of the retinoid-related orphan receptor gamma (ROR-gamma) signaling pathway - cell viability counter screen (AID 1159520); further: nearly all actives have a fitted effect of over 50% in size
Procedure, shortened: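 Tet-on ROR gamma CHO cells were given compounds for 2 hr, then doxycycline hyclate at 1 uM final, and incubated 16 hr at 37 C. Viability was measured as ATP content by CellTiter-Glo luminescence.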

[7] = target: Nuclear receptor ROR-gamma (Homo sapiens) (UniProt P51449); test: qHTS assay to identify small molecule antagonists of the retinoid-related orphan receptor gamma (ROR-gamma) signaling pathway (AID 1159521;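 further: CHO cells with doxycycline inducible ROR-gamma driving an RORE luciferase reporter; top concentration of the series differs between compounds; nearly all actives have a fitted effect of over 50% in size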)
Procedure, shortened: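 Luminescence readout (ONE-Glo, 30 min RT) after 16 h doxycycline induction; loss of signal scored as antagonism. CHO cells with TET-inducible RORγ and RORE-LUC reporter; compounds added 2 h before 1 uM final doxycycline.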

[8] = qHTS assay to identify small molecule agonists of the AP-1 signaling pathway - cell viability counter screen (AID 1159525; calls by dose curve; further: nearly all actives have a fitted effect of over 55% in size)
Procedure, shortened: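 AP-1-bla ME-180 cells in Opti-MEM with 0.5% dialyzed FBS, compound exposure 5 h at 37 C in 15-point titration. Viability read in the same wells as ATP content by CellTiter-Glo luminescence, normalised to tetra-n-octylammonium bromide and DMSO controls.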

[9] = target: Retinoic acid receptor RXR-alpha (Homo sapiens) (UniProt P19793); test: qHTS assay to identify small molecule agonists of the RXR signaling pathway (AID 1159527; calls by dose curve; further: nearly all actives have a fitted effect of over 35% in size)
Procedure, shortened: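 Agonist mode; 9-cis retinoic acid positive control. HEK 293T UAS-bla reporter cells, 2% charcoal-stripped FBS, 16 hr compound exposure at 37 C/5% CO2. LiveBLAzer B/G FRET substrate 2 hr RT; ex 405, em 460/530 nm.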

[10] = qHTS assay to identify small molecule agonists of the RXR signaling pathway - cell viability counter screen (AID 1159529)
Procedure, shortened: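 Luminescence from CellTiter-Glo (30 min, RT) measured viability in the same wells as the beta-lactamase reporter readout. Cells: GeneBLAzer RXR-alpha HEK 293T, 2% charcoal-stripped FBS. Compound exposure 16 hr, 37 C.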

[11] = qHTS assay to identify small molecule antagonists of the retinoid acid receptor (RAR) signaling pathway - cell viability counter screen (AID 1159551); further: nearly all actives have a fitted effect of over 35% in size
Procedure, shortened: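 Luminescent ATP quantitation (CellTiter-Glo) gave cell viability in C3RL4 cells exposed to test chemicals for 6 h at 37 C alongside 1 uM final retinol.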

[12] = qHTS assay to identify small molecule antagonists of the retinoic acid receptor (RAR) signaling pathway (AID 1159552; further: nearly all actives have a fitted effect of over 50% in size)
Procedure, shortened: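 Luminescence from a RARE luciferase reporter in C3RL4 cells served as read-out. Cells received compounds together with 1 uM final retinol and incubated 6 hr at 37 C before detection reagent was added for 30 min at room temperature.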

[13] = qHTS assay to identify small molecule agonists of the retinoic acid receptor (RAR) signaling pathway (AID 1159553); further: potency means the concentration at half of the fitted maximal effect
Procedure, shortened: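 Luminescence from a RARE-driven luciferase reporter in C3RL4 cells served as the read-out, measured after 30 min with detection reagent at room temperature. Compounds in DMSO were applied for 6 hr at 37 C following overnight seeding.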

[14] = qHTS assay to identify small molecule antagonists of the vitamin D receptor (VDR) signaling pathway - cell viability counter screen (AID 743225); further: nearly all actives have a fitted effect of over 50% in size
Procedure, shortened: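 Viability counter screen run in the same wells as the beta-lactamase reporter assay: HEK 293T VDR-UAS-bla cells, 16 h compound exposure at 37C with 3 nM (final) 1-alpha,25-dihydroxyvitamin D3. CellTiter-Glo luminescence, 30 min, room temperature.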

[15] = qHTS assay to identify small molecule agonists of the AP-1 signaling pathway (AID 1159526; calls by dose curve)

Chain of Retinoic acid receptor RXR-alpha (Homo sapiens) (P19793 whole entry, looked up): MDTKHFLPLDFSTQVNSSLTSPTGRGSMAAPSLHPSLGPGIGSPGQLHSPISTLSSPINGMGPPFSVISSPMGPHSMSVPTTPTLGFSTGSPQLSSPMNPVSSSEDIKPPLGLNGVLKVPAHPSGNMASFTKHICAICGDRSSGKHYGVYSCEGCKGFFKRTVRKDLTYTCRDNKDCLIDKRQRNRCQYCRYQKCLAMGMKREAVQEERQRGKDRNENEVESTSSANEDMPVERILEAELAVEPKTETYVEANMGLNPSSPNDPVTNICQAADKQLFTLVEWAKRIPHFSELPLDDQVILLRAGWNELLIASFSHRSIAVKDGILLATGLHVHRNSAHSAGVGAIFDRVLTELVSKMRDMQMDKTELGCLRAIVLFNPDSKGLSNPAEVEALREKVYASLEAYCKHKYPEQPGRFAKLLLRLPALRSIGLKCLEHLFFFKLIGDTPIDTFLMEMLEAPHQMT

COc1ccc(CN(CCN(C)C)c2ncccn2)cc1
outcome [1]: inactive | outcome [2]: inactive | outcome [3]: inactive | outcome [4]: inactive | outcome [5]: inactive | Potency [6]: inactive | Potency [7]: inactive | outcome [8]: inactive | outcome [9]: inactive | Potency [10]: inactive | outcome [11]: inactive | outcome [12]: inactive | Potency [13]: inactive

Cc1ccc2c(Cl)cc(Cl)c(O)c2n1
outcome [1]: inactive | outcome [14]: inactive | outcome [2]: inactive | outcome [3]: inactive | outcome [4]: inactive | outcome [5]: inactive | Potency [6]: inactive | Potency [7]: inactive | Potency [15]: inactive | Potency [10]: inactive | outcome [11]: inactive | outcome [12]: inactive | Potency [13]: inactive

N#Cc1ccc(CC(=O)c2cccc(C(F)(F)F)c2)cc1
outcome [1]: inactive | outcome [2]: inactive | outcome [3]: inactive | outcome [4]: inactive | outcome [5]: inactive | Potency [6]: inactive | Potency [7]: inactive | Potency [15]: inactive | Potency [10]: inactive | outcome [11]: inactive | outcome [12]: inactive | Potency [13]: inactive

Clc1cc(Cl)c2c(c1)N=C1CCCCCN1C2
outcome [1]: inactive | outcome [14]: inactive | outcome [2]: inactive | outcome [3]: inactive | outcome [4]: inactive | outcome [5]: inactive | Potency [6]: inactive | Potency [7]: inactive | outcome [8]: inactive | Potency [15]: inactive | outcome [11]: inactive | outcome [12]: inactive

CCCCCCCCCCCCSC#N
outcome [1]: inactive | outcome [14]: inactive | outcome [2]: inactive | outcome [3]: inactive | outcome [4]: inactive | outcome [5]: inactive | Potency [6]: inactive | Potency [7]: inactive | outcome [8]: inactive | Potency [15]: inactive | outcome [11]: inactive

O=[N+]([O-])c1cccc(I)c1
outcome [1]: inactive | outcome [14]: inactive | outcome [2]: inactive | outcome [3]: inactive | outcome [4]: inactive | outcome [5]: inactive | Potency [6]: inactive | Potency [7]: inactive | Potency [15]: inactive | Potency [10]: inactive | outcome [11]: inactive | outcome [12]: inactive | Potency [13]: inactive

CC(=O)Nc1ccccc1O
outcome [1]: inactive | outcome [14]: inactive | outcome [2]: inactive | outcome [3]: inactive | outcome [4]: inactive | outcome [5]: inactive | Potency [6]: inactive | Potency [7]: inactive | outcome [8]: inactive | Potency [15]: inactive | outcome [11]: inactive

C=CC(=O)NC(C)(C)C
outcome [1]: inactive | outcome [14]: inactive | outcome [2]: inactive | outcome [3]: inactive | outcome [4]: inactive | outcome [5]: inactive | Potency [6]: inactive | Potency [7]: inactive | outcome [8]: inactive | Potency [15]: inactive | outcome [11]: inactive | outcome [12]: inactive

CCCCCCCCCCCCCCCCC(=O)O
outcome [1]: inactive | outcome [14]: inactive | outcome [2]: inactive | outcome [3]: inactive | outcome [4]: inactive | outcome [5]: inactive | Potency [6]: inactive | Potency [7]: inactive | outcome [8]: inactive | outcome [9]: inactive | Potency [10]: inactive | outcome [11]: inactive | outcome [12]: inactive | Potency [13]: inactive

Cc1cc(SC2=C(O)C[C@@](CCc3ccc(N)cc3)(C(C)C)OC2=O)c(C(C)(C)C)cc1CO
outcome [1]: inactive | outcome [14]: inactive | outcome [2]: inactive | outcome [3]: inactive | outcome [4]: inactive | outcome [5]: inactive | Potency [6]: inactive | Potency [7]: inactive | outcome [8]: inactive | Potency [15]: inactive | outcome [11]: inactive

O=C(O)c1cc(C(=O)O)c(C(=O)O)cc1C(=O)O
outcome [1]: inactive | outcome [14]: inactive | outcome [2]: inactive | outcome [3]: inactive | outcome [4]: inactive | outcome [5]: inactive | Potency [6]: inactive | Potency [7]: inactive | outcome [8]: inactive | Potency [15]: inactive | outcome [11]: inactive | outcome [12]: inactive

O=C(O)c1ccncc1
outcome [1]: inactive | outcome [14]: inactive | outcome [2]: inactive | outcome [3]: inactive | outcome [4]: inactive | outcome [5]: inactive | Potency [6]: inactive | Potency [7]: inactive | Potency [15]: inactive | Potency [10]: inactive | outcome [11]: inactive | outcome [12]: inactive | Potency [13]: inactive

CCC1=C(C)CN(C(=O)NCCc2ccc(S(=O)(=O)NC(=O)NC3CCC(C)CC3)cc2)C1=O (stereo unspecified)
outcome [1]: inactive | outcome [14]: inactive | outcome [2]: inactive | outcome [3]: inactive | outcome [4]: inactive | outcome [5]: inactive | Potency [6]: inactive | Potency [7]: inactive | Potency [15]: inactive | Potency [10]: inactive | outcome [11]: inactive | outcome [12]: inactive

CCC[Si](OC)(OC)OC
outcome [1]: inactive | outcome [2]: inactive | outcome [3]: inactive | outcome [4]: inactive | outcome [5]: inactive | Potency [6]: inactive | Potency [7]: inactive | Potency [15]: inactive | Potency [10]: inactive | outcome [11]: inactive | outcome [12]: inactive | Potency [13]: inactive

CC(O)C(C)O (stereo unspecified)
outcome [14]: inactive | outcome [2]: inactive | outcome [3]: inactive | outcome [4]: inactive | outcome [5]: inactive | Potency [6]: inactive | Potency [7]: inactive | outcome [8]: inactive | Potency [15]: inactive | outcome [11]: inactive

C=CC(=O)OCCCCCCCCCC
outcome [1]: inactive | outcome [14]: inactive | outcome [2]: inactive | outcome [3]: inactive | outcome [4]: inactive | outcome [5]: inactive | Potency [6]: inactive | Potency [7]: inactive | outcome [8]: inactive | outcome [9]: inactive | Potency [10]: inactive | outcome [11]: inactive | outcome [12]: inactive

c1ccc(CCNc2nc(-c3ccccc3)cs2)cc1
outcome [1]: inactive | outcome [14]: inactive | outcome [2]: inactive | outcome [3]: inactive | outcome [4]: inactive | outcome [5]: inactive | Potency [6]: inactive | Potency [7]: inactive | outcome [8]: inactive | outcome [9]: inactive | Potency [10]: inactive | outcome [11]: inactive | outcome [12]: inactive

C/C=C1\[C@H]2C=C(C)C[C@]1(N)c1ccc(=O)[nH]c1C2
outcome [1]: inactive | outcome [14]: inactive | outcome [2]: inactive | outcome [3]: inactive | outcome [4]: inactive | outcome [5]: inactive | Potency [6]: inactive | Potency [7]: inactive | outcome [8]: inactive | Potency [15]: inactive | outcome [11]: inactive | outcome [12]: inactive

O=C(NC1CCN(CCc2c[nH]c3ccccc23)CC1)c1ccccc1
outcome [14]: inactive | outcome [2]: inactive | outcome [3]: inactive | outcome [4]: inactive | outcome [5]: inactive | Potency [6]: inactive | Potency [7]: inactive | outcome [8]: inactive | outcome [9]: inactive | Potency [10]: inactive | outcome [11]: inactive | outcome [12]: inactive

Nc1ccc(C(=O)Oc2ccccc2)c(O)c1
outcome [1]: inactive | outcome [14]: inactive | outcome [2]: inactive | outcome [3]: inactive | outcome [4]: inactive | outcome [5]: inactive | Potency [6]: inactive | outcome [8]: inactive | Potency [15]: inactive | Potency [10]: inactive | outcome [11]: inactive | outcome [12]: inactive | Potency [13]: 3.35 µM (active)

CCCCC(CC)COCCC#N (stereo unspecified)
outcome [1]: inactive | outcome [14]: inactive | outcome [2]: inactive | outcome [3]: inactive | outcome [4]: inactive | outcome [5]: inactive | Potency [6]: inactive | Potency [15]: inactive | Potency [10]: inactive | outcome [11]: inactive

CC(C)(C)c1ccc(CCC=O)cc1
outcome [1]: inactive | outcome [14]: inactive | outcome [2]: inactive | outcome [3]: inactive | outcome [4]: inactive | outcome [5]: inactive | Potency [6]: inactive | Potency [7]: inactive | Potency [15]: inactive | Potency [10]: inactive | outcome [11]: inactive | outcome [12]: inactive
